system: Human papillomavirus type 1a protein E7 (residues 44-93); assay: small molecules binding HPV E7 44-93 – biochemical, small-molecule microarray, residues 44-93, 635 nm fluorescence, primary screen (AID 1108); conditions: fluorescence 635 nm, higher = more signal;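 also: E7 fragment applied at 1 µg/mL in TBST for 1 h at 4 C; score combines spot fluorescence with its signal to noise ratio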

Which composite z-score does the source give for N#Cc1ccc(NN2C(C(O)c3ccc(Br)cc3)C=CC3C(=O)N(c4ccccc4)C(=O)C32)cc1 (centres undefined) here?
The composite z-score was -1.46.

For Oc1ccc2cc[n+](Cc3cc4c(cc3Br)OCO4)cc2c1, which composite z-score is on record?
Its composite z-score is -1.22.

For Cc1cc(C)c(C(O)C2C=CC3C(=O)N(c4ccccc4)C(=O)C3N2Nc2ccccc2F)c(C)c1 (centres undefined), which composite z-score is on record?
The composite z-score was 0.0453.

Which composite z-score does the source give for COCCOC(=O)N1C(=O)[C@@]2(c3cc(C#CC4=CCCCC4)ccc31)[C@H](C(=O)Nc1nc3ccccc3s1)[C@H]1C(=O)O[C@H](c3ccccc3)[C@H](c3ccccc3)N1[C@@H]2c1ccc(O)cc1 here?
The composite z-score was 1.39.

For COc1ccc([Si](C)(C)[C@H]2[C@H](CC(=O)N(CCO)Cc3ccccc3)O[C@@]3(C(=O)N(C)c4c(Br)cc(C)cc43)[C@@H]2C)cc1, which composite z-score is on record?
The composite z-score was 0.926.

With O=C(c1ccccc1)N1C(=O)[C@]2(Cc3ccccc31)N=C(c1ccc(OCCCO)cc1)O[C@@H]2c1ccccc1 as the molecule, how does the composite z-score read?
Its composite z-score is 1.44.

Which composite z-score does the source give for COc1ccc(CCNC(=O)[C@@]2(c3ccc([N+](=O)[O-])cc3)CC(=O)N(C3CCCCC3)[C@@H]2c2ccc(CO)cc2)cc1 here?
Its composite z-score is 0.91.

Which composite z-score does the source give for O=C(NCCN1CCOCC1)[C@@H]1c2ccccc2C(=O)N(Cc2ccccc2Cl)[C@H]1c1ccc(CO)cc1 here?
Its composite z-score is -0.388.

For CS(=O)(=O)CCOC(=O)C1=CC(c2ccc(CO)cc2)=CC(C2CC2)N(Cc2sc3ccccc3c2Cl)C=C1C(=O)OCCS(C)(=O)=O (centres undefined), which composite z-score is on record?
Its composite z-score is 0.491.

Which composite z-score does the source give for CC1=C2[C@@H](CCc3ccccc3)OB(O)C[C@@H]2[C@@H]2C(=O)N(C)C(=O)[C@@H]2C1 here?
The composite z-score was 0.135.

With CN1C2C=C(CCCO)C(C3C(=O)N(C(N)=O)C(=O)C32)C1C1CC1 (centres undefined) as the molecule, how does the composite z-score read?
Its composite z-score is -0.071.

With NCCCCCCNC(=O)[C@@H]1C[C@@H]2C(=O)N[C@@H](CCCCN)C(=O)N2[C@@H]1c1ccc(O)cc1 as the molecule, how does the composite z-score read?
The composite z-score was 1.31.

With CC1CC/C=C\[C@H]2OC34C=CCN(C(C)(C)C)C(=O)[C@H]3N(CCCCCO)C(=O)[C@@H]4C2C(=O)O1 (some centres undefined) as the molecule, how does the composite z-score read?
Its composite z-score is -1.33.

With Cc1ccc(F)cc1S(=O)(=O)N[C@@H]1CCN(Cc2ccc(Br)cc2)C1 as the molecule, how does the composite z-score read?
Its composite z-score is -1.51.

With COC(=O)[C@@]1(Cc2ccc(OC)cc2)[C@H]2c3cc(C(=O)N4CCCC4)n(CCO)c3C[C@H]2CN1C(=O)c1ccccc1 as the molecule, how does the composite z-score read?
Its composite z-score is 1.1.

For CCOC(=O)C[C@H]1[C@H](OC(=O)c2ccccc2-c2ccccc2)[C@@H](NC(=O)c2ccc3ccccc3c2)c2cc(OCCCO)ccc2N1C(=O)c1ccccc1, which composite z-score is on record?
Its composite z-score is 0.461.

Which composite z-score does the source give for CCCC1(C(=O)OC)C=C2C(=C(C)C(=O)C2C)CN1 (centres undefined) here?
Its composite z-score is -0.75.

With O=C1C2C=CC(C(O)C3CC=CCC3)N(Nc3ccccc3)C2C(=O)N1c1ccccc1 (centres undefined) as the molecule, how does the composite z-score read?
The composite z-score was 1.44.

For CC(C)N1C(=O)C[C@@](C(=O)NC2CC2)(c2ccc([N+](=O)[O-])cc2)[C@H]1c1ccc(CO)cc1, which composite z-score is on record?
Its composite z-score is 1.3.

Which composite z-score does the source give for C=C(C(=O)CC[C@H](OC(=O)c1ccccc1-c1ccccc1C(=O)O)c1cccc(OCCO)c1)C(C)C here?
Its composite z-score is -0.304.

With COC(=O)c1c(CC[C@@H](CO)NC(=O)N[C@@H](C)Cn2cc(-c3ccccn3)nn2)oc(C(C)=O)c1C(=O)OC as the molecule, how does the composite z-score read?
Its composite z-score is 0.683.

With COCC(=C=CC[C@H](O)c1ccc(CO)o1)CCO as the molecule, how does the composite z-score read?
Its composite z-score is 0.76.

Which composite z-score does the source give for COCC(=C=CC[C@H](O)c1ccc(OCCO)cc1)CCO here?
The composite z-score was 0.364.

Which composite z-score does the source give for COc1cc(NN2C(C(O)c3ccco3)C=CC3C(=O)N(C)C(=O)C32)cc(OC)c1OC (centres undefined) here?
The composite z-score was 0.02.

system: not listed separately; assay: hepatitis C replication reporter changes, two-sided – Huh7 cells, luciferase reporter, HCV replication inhibitor project, primary screen (AID 1109); conditions: Huh7 HCV replicon luciferase reporter, 48 h; higher = more signal;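 also: huh7 hepatoma cells harbouring a luciferase neomycin HCV replicon reporter; luciferase luminescence as measure of HCV replicon replication; test concentration not given here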

For Cc1ccc(S[C@]2(C(=O)NCC(F)(F)F)CC(=O)N(Cc3cc(C(F)(F)F)cc(C(F)(F)F)c3)[C@@H]2c2ccc(CO)cc2)cc1, which z-score is on record?
The z-score was -0.099.

For COCCOC(=O)N1C(=O)[C@@]2(c3ccccc31)[C@H](c1ccc(O)cc1)N1[C@H](c3ccccc3)[C@H](c3ccccc3)OC(=O)[C@H]1[C@@H]2C(=O)N1CCN(c2ncccn2)CC1, which z-score is on record?
Its z-score is -1.51.

Which z-score does the source give for CCCCC(CC)C(O)C1C=CC2C(=O)N(c3ccccc3)C(=O)C2N1Nc1ccccc1F (centres undefined) here?
Its z-score is -0.508.

Which z-score does the source give for COC(=O)C/C=C/C[C@]1(O)C(=O)N(C)c2ccccc21 here?
Its z-score is 0.027.

Which z-score does the source give for COCCOC(=O)N1C(=O)[C@@]2(c3cc(C#CCCO)ccc31)[C@H](c1ccc(OCCO)cc1)N1[C@H](c3ccccc3)[C@H](c3ccccc3)OC(=O)[C@H]1[C@@H]2C(=O)Nc1nc2ccccc2s1 here?
Its z-score is -1.13.

With CC(C)c1ccc(NN2C(C(O)c3ccc(F)cc3)C=CC3C(=O)N(c4ccccc4)C(=O)C32)cc1 (centres undefined) as the molecule, how does the z-score read?
Its z-score is -0.619.

Which z-score does the source give for O=C1[C@H]2C=C(I)[C@H](C[C@@H]2OCCOCCO)[C@@]12CO2 here?
Its z-score is -2.21.

Which z-score does the source give for COC(=O)[C@@]1(Cc2ccc(F)cc2)[C@H]2c3cc(C(=O)N4CCCC4)n(CCc4c[nH]c5ccccc45)c3C[C@H]2CN1C(=O)c1ccccc1 here?
Its z-score is -1.52.

For O=C1OCCC/C=C\[C@H]2OC34C=CCN(c5ccc6ccccc6c5)C(=O)[C@H]3N(CCO)C(=O)[C@@H]4C12 (some centres undefined), which z-score is on record?
The z-score was -0.0164.

For Cc1ccc(S[C@]2(C(=O)O)CC(=O)N(C3CCCCC3)[C@@H]2c2ccc(CO)cc2I)cc1, which z-score is on record?
The z-score was -0.298.

For CCCCC(CC)C(O)C1C=CC2C(=O)N(C)C(=O)C2N1Nc1ccccc1 (centres undefined), which z-score is on record?
Its z-score is -0.813.

For N#Cc1ccc(NN2C(C(O)c3ccc(Br)cc3)C=CC3C(=O)N(c4ccccc4)C(=O)C32)cc1 (centres undefined), which z-score is on record?
Its z-score is -0.431.

Which z-score does the source give for Oc1ccc2cc[n+](Cc3cc4c(cc3Br)OCO4)cc2c1 here?
The z-score was 1.65.

For Cc1cc(C)c(C(O)C2C=CC3C(=O)N(c4ccccc4)C(=O)C3N2Nc2ccccc2F)c(C)c1 (centres undefined), which z-score is on record?
Its z-score is 0.937.

Which z-score does the source give for COCCOC(=O)N1C(=O)[C@@]2(c3cc(C#CC4=CCCCC4)ccc31)[C@H](C(=O)Nc1nc3ccccc3s1)[C@H]1C(=O)O[C@H](c3ccccc3)[C@H](c3ccccc3)N1[C@@H]2c1ccc(O)cc1 here?
The z-score was -1.1.

For COc1ccc([Si](C)(C)[C@H]2[C@H](CC(=O)N(CCO)Cc3ccccc3)O[C@@]3(C(=O)N(C)c4c(Br)cc(C)cc43)[C@@H]2C)cc1, which z-score is on record?
Its z-score is -4.28.

With O=C(c1ccccc1)N1C(=O)[C@]2(Cc3ccccc31)N=C(c1ccc(OCCCO)cc1)O[C@@H]2c1ccccc1 as the molecule, how does the z-score read?
Its z-score is -2.94.

With COc1ccc(CCNC(=O)[C@@]2(c3ccc([N+](=O)[O-])cc3)CC(=O)N(C3CCCCC3)[C@@H]2c2ccc(CO)cc2)cc1 as the molecule, how does the z-score read?
The z-score was -0.88.

Which z-score does the source give for O=C(NCCN1CCOCC1)[C@@H]1c2ccccc2C(=O)N(Cc2ccccc2Cl)[C@H]1c1ccc(CO)cc1 here?
The z-score was -0.786.

With CS(=O)(=O)CCOC(=O)C1=CC(c2ccc(CO)cc2)=CC(C2CC2)N(Cc2sc3ccccc3c2Cl)C=C1C(=O)OCCS(C)(=O)=O (centres undefined) as the molecule, how does the z-score read?
Its z-score is -1.7.

With CC1=C2[C@@H](CCc3ccccc3)OB(O)C[C@@H]2[C@@H]2C(=O)N(C)C(=O)[C@@H]2C1 as the molecule, how does the z-score read?
Its z-score is -0.779.

For CN1C2C=C(CCCO)C(C3C(=O)N(C(N)=O)C(=O)C32)C1C1CC1 (centres undefined), which z-score is on record?
The z-score was -0.225.

For NCCCCCCNC(=O)[C@@H]1C[C@@H]2C(=O)N[C@@H](CCCCN)C(=O)N2[C@@H]1c1ccc(O)cc1, which z-score is on record?
The z-score was -0.31.

For CC1CC/C=C\[C@H]2OC34C=CCN(C(C)(C)C)C(=O)[C@H]3N(CCCCCO)C(=O)[C@@H]4C2C(=O)O1 (some centres undefined), which z-score is on record?
Its z-score is 0.095.

Which z-score does the source give for Cc1ccc(F)cc1S(=O)(=O)N[C@@H]1CCN(Cc2ccc(Br)cc2)C1 here?
The z-score was -1.5.

With COC(=O)[C@@]1(Cc2ccc(OC)cc2)[C@H]2c3cc(C(=O)N4CCCC4)n(CCO)c3C[C@H]2CN1C(=O)c1ccccc1 as the molecule, how does the z-score read?
Its z-score is -0.474.

For CCOC(=O)C[C@H]1[C@H](OC(=O)c2ccccc2-c2ccccc2)[C@@H](NC(=O)c2ccc3ccccc3c2)c2cc(OCCCO)ccc2N1C(=O)c1ccccc1, which z-score is on record?
The z-score was -1.27.

Which z-score does the source give for CCCC1(C(=O)OC)C=C2C(=C(C)C(=O)C2C)CN1 (centres undefined) here?
Its z-score is -0.442.

For O=C1C2C=CC(C(O)C3CC=CCC3)N(Nc3ccccc3)C2C(=O)N1c1ccccc1 (centres undefined), which z-score is on record?
Its z-score is -0.463.

With CC(C)N1C(=O)C[C@@](C(=O)NC2CC2)(c2ccc([N+](=O)[O-])cc2)[C@H]1c1ccc(CO)cc1 as the molecule, how does the z-score read?
Its z-score is -1.2.

Which z-score does the source give for C=C(C(=O)CC[C@H](OC(=O)c1ccccc1-c1ccccc1C(=O)O)c1cccc(OCCO)c1)C(C)C here?
The z-score was -1.73.

For COC(=O)c1c(CC[C@@H](CO)NC(=O)N[C@@H](C)Cn2cc(-c3ccccn3)nn2)oc(C(C)=O)c1C(=O)OC, which z-score is on record?
Its z-score is 0.51.

For COCC(=C=CC[C@H](O)c1ccc(CO)o1)CCO, which z-score is on record?
The z-score was -0.793.

For COCC(=C=CC[C@H](O)c1ccc(OCCO)cc1)CCO, which z-score is on record?
Its z-score is -0.794.

Which z-score does the source give for COc1cc(NN2C(C(O)c3ccco3)C=CC3C(=O)N(C)C(=O)C32)cc(OC)c1OC (centres undefined) here?
The z-score was -0.0965.
